In PubChem BioAssay (EPA / NIEHS) one finds AC50 and outcome data, which are given here for 22 compounds.

A structure can be active in one record and inactive in another. Activity calls are given as the source filed them. Rule for the calls: active = hit-call score of the fitted dose curve at least 0.9, where 1 is the maximum; inactive = score below 0.9.

A short description of this test: CEETOX_H295R_OHPROG: CeeTox H295R High-throughput Steroidogenesis Assay for OH-Progesterone (OHPROG) (AID 2283435). Particulars: actives raise or lower the signal. On the procedure: CEETOX_H295R is a cell-based, multiplexed-readout assay that uses H295R, a human adrenal gland cell line, with measurements taken at 48 hours after chemical dosing in a 96-well plate.CEETOX_H295R_OHPROG is one of 23 assay component(s) measured or calculated from the CEETOX_H295R assay. It is designed to make measurements of hormone induction, a form of inducible reporter, as detected with absorbance signals by HPLC-MS-MS technology.Data from the assay component CEETOX_H295R_OHPROG was analyzed into 1 assay endpoint. This assay endpoint, CEETOX_H295R_OHPROG, was analyzed with bidirectional fitting relative to DMSO as the negative control and baseline of activity. Using a type of inducible reporter, gain or loss-of-signal activity using HPLC-MS-MS was used to understand synthesis of 17alpha-hydroxyprogesterone in H295R cell line at 48hr of chemical exposure. To generalize the intended target to other relatable targets, this assay endpoint is annotated to the steroid hormone intended target family, where the subfamily is progestagens.
Cell culture and media preparation procedures were conducted in accordance with OECD Test No. 456 guidelines, with minor modifications. H295R cells (ATCC CRL-2128) were expanded for 5 passages and frozen in batches in liquid nitrogen. Prior to the steroidogenesis assay, H295R cells were thawed and passed at least 4 times. The maximum passage was 10. Cells were maintained in a 1:1 mixture of DMEM/F12 supplemented with 5ml/L ITS+ Premix (BD Bioscience) and 12.5 ml/L Nu-Serum (BD Bioscience). After seeding cells into 96-well plates at 50-60% confluency, cells were allowed to adhere overnight. Prior to chemical testing, culture medium was replaced with 175 uL medium containing 10 uM forskolin to stimulate steroidogenesis for 48 hours. Following prestimulation, forskolin medium was replaced with medium containing test chemical solubilized in DMSO (ensuring a final concentration of 0.1% DMSO). Test chemicals were incubated for 48 hours, then the medium was removed and split into 2 vials containing approximately 75uL each, and stored at -80 C prior to hormone analysis. For steroid quantification, media samples were shipped to OpAns, LLC (Durham, NC) on dry ice, and samples were thawed to room temperature prior to liquid-liquid extraction. Steroid hormones were extracted from media samples using methyl tertbutyl ether (MTBE). An extra derivatization with dansyl chloride was included for estrogen (estrone and estradiol) detection only. Steroid hormones were separated by HPLC, eluted using a reverse phase C18 gradient with electrospray positive ionization, followed by quantification by tandem mass spectrometry (MS/MS). Data were acquired on a MassHunter Workstation Acquisition version B03.01 (Agilent Technologies, Inc.) and processed using MassHunter Quantitative Analysis for QQQ. Accuracy was determined for each hormone analyte from 3 standards to determine upper and lower limits of quantification (ULOQ and LLOQ, respectively) using a 7-point standard curve. Precision and accuracy of the extraction and quantification methods were calculated as the percent relative standard deviation (%RSD) of the spiked standards and percent spiked standard recovered, respectively. […] Test medium was removed following chemical exposure, and cell viability was evaluated in the same wells by MTT. MTT procedures were as follows: after removal of test medium, 500 uL of 0.5 mg/ml of 3-[4,5-dimethylthiazol-2-y]2,5-diphenyltetrazoliumbromide solution was added to the cells. Following a 4-hour incubation at 37 C and 5% CO2 to allow formazan-crystal formation, the MTT solution was removed and blue formazan salt crystals were solubilized using 500uL anhydrous isopropanol with shaking for 20 minutes. Absorbance was read at 570 and 650nm using a Packard Fusion microplate reader. Background correction of absorbance units was used to determine percent change relative to controls. […]
A word on the AC50: it is the concentration at which the activity in the assay is half-maximal. For the compound `CC1(C)CCC(Cc2ccc(Cl)cc2)C1(O)Cn1cncn1` (stereo not drawn), the half-maximal activity concentration (AC50) is 95.9 nM (active).
Turning to `COP(=O)(OC)O/C(=C\Cl)c1cc(Cl)c(Cl)cc1Cl`, the call was inactive.
`CCOP(=S)(OCC)SCSP(=S)(OCC)OCC`: the AC50 is 1730 nM (active).
Regarding `COc1cc(-c2ccc(N)c(OC)c2)ccc1N`, the AC50 is 1900 nM (active) and the call was inactive.
For `CCOP(=S)(OCC)SCCS(=O)(=O)CC`, the AC50 was 14900 nM (active).
Turning to `C=CC(=O)N(C)C`, the result was inactive.
Take `C1CCC(NC2CCCCC2)CC1`: the result was inactive.
`CC12CC1(C)C(=O)N(c1cc(Cl)cc(Cl)c1)C2=O` (stereo not drawn): the AC50 is 20900 nM (active).
For the compound `Nc1ccc(-c2ccc(N)c(Cl)c2)cc1Cl`, the compound was called inactive.
Same read-out and setting: in the case of `C[C@]12CCC(=O)C[C@@H]1CC[C@@H]1[C@@H]2CC[C@]2(C)[C@@H](O)CC[C@@H]12` it was “inactive”; in that of `CN(CCCC(=O)c1cccnc1)N=O`, “inactive”.
With `C[C@]12CC[C@H](O)CC1=CC[C@@H]1[C@@H]2CC[C@]2(C)C(=O)CC[C@@H]12`, the AC50 was 1130 nM (active).
Same read-out and setting: in the case of `O=C(Cc1ccccc1)c1ccccc1` it was 43600 nM (active).
`C(=NC1CCCCC1)=NC1CCCCC1`: the result was inactive.
Same read-out and setting: in the case of `CCOP(=S)(OCC)Oc1nc(Cl)c(Cl)cc1Cl` it was “inactive”.
For the compound `O=C(Nc1ccc2[nH]ccc2c1)c1cc2cc(F)ccc2n1Cc1cccc(F)c1`, the AC50 is 124 nM (active).
`NNC(=S)NN`: the AC50 is 50000 nM (active).
In the case of `C[C@@H]1C[C@@H]([C@H](O)CC2CC(=O)NC(=O)C2)C(=O)[C@@H](C)C1`, the compound was classed as inactive.
Regarding `Oc1ccc(-c2ccccc2)cc1`, the AC50 is 13100 nM (active).
Turning to `Fc1ccc(C2(Cn3cncn3)OC2c2ccccc2Cl)cc1` (stereo not drawn), the half-maximal activity concentration (AC50) is 2060 nM (active).
For the compound `CCCCCCCCC(=O)NCc1ccc(O)c(OC)c1`, the compound was classed as inactive.
Still for that read-out and setting: the same measure for `CC(C)OC(=O)Nc1ccccc1`: “inactive”.
